Source: PubChem BioAssay (NCI)
Compounds without any hit were thinned out: in the full panel of roughly 83,000, 20% have a hit.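 Compound tested at a single concentration for 48 hours in 96-well plates; a percent growth value below 10 was scored as active.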 Calls of active or inactive are those of the source.

What was measured:
Experiment in all cases: NCI-60 one-dose screen, 48 h (100 = growth as untreated, 0 = no growth, -100 = all killed)
Details in all cases: 10 µM
RPMI-8226 leukemia = test system: RPMI-8226 leukemia
OVCAR-8 ovarian = test system: OVCAR-8 ovarian
OVCAR-5 ovarian = test system: OVCAR-5 ovarian
OVCAR-4 ovarian = test system: OVCAR-4 ovarian
SK-OV-3 ovarian = test system: SK-OV-3 ovarian
IGROV1 ovarian = test system: IGROV1 ovarian
OVCAR-3 ovarian = test system: OVCAR-3 ovarian
HS 578T breast = test system: HS 578T breast
NCI/ADR-RES ovarian = test system: NCI/ADR-RES ovarian
T-47D breast = test system: T-47D breast
BT-549 breast = test system: BT-549 breast
MDA-MB-435 melanoma = test system: MDA-MB-435 melanoma
SW-620 colon = test system: SW-620 colon
MCF7 breast = test system: MCF7 breast
HCT-116 colon = test system: HCT-116 colon
HCC-2998 colon = test system: HCC-2998 colon
KM12 colon = test system: KM12 colon
MDA-MB-468 breast = test system: MDA-MB-468 breast

Measured: growth

C=C1CC[C@H](C(=C)C)[C@H]2C=C(C)C(=O)C3=C(C(=O)[C@@](C)(O)C3)[C@H]12
active: RPMI-8226 leukemia -22.5% | OVCAR-8 ovarian -96.5% | OVCAR-5 ovarian -87.2% | OVCAR-4 ovarian -81.8% | SK-OV-3 ovarian -89.1% | IGROV1 ovarian -61.4% | OVCAR-3 ovarian -41.7% | HS 578T breast -13.1% | NCI/ADR-RES ovarian -31.1% | T-47D breast -59.3% | BT-549 breast -43.7% | MDA-MB-435 melanoma -58% | SW-620 colon -53.3% | MCF7 breast -70.5% | HCC-2998 colon -84.4% | KM12 colon -73.9% | MDA-MB-468 breast -69.5%
inactive: HCT-116 colon 12.2%

O=C(c1ccc(O)cc1)C1[C@H](c2ccccc2Br)[C@@H](c2ccccc2)NC12C(=O)Nc1ccc(Cl)cc12 (stereo partly drawn)
inactive: OVCAR-4 ovarian 17% | SK-OV-3 ovarian 29.6% | NCI/ADR-RES ovarian 11.2% | T-47D breast 18.2% | BT-549 breast 15.7% | HCT-116 colon 18.4%
active: RPMI-8226 leukemia 4.84% | OVCAR-8 ovarian 4.97% | OVCAR-5 ovarian -2.71% | IGROV1 ovarian 7.88% | OVCAR-3 ovarian -46.2% | HS 578T breast 5.54% | MDA-MB-435 melanoma -16.4% | SW-620 colon -0.351% | MCF7 breast -17.2% | HCC-2998 colon -73.2% | KM12 colon -20.7% | MDA-MB-468 breast -47.1%

O=C(c1ccc(Cl)cc1)C1[C@H](c2ccc(Br)cc2)[C@@H](c2ccccc2)NC12C(=O)Nc1ccc(Br)cc12 (stereo partly drawn)
active: RPMI-8226 leukemia -6.16% | OVCAR-8 ovarian -56.7% | OVCAR-5 ovarian -91.2% | OVCAR-4 ovarian -0.87% | SK-OV-3 ovarian 2.89% | IGROV1 ovarian -78.3% | OVCAR-3 ovarian -89.7% | HS 578T breast -16.6% | NCI/ADR-RES ovarian -85.6% | T-47D breast -54% | BT-549 breast -73.3% | MDA-MB-435 melanoma -88.8% | SW-620 colon -71.6% | MCF7 breast -43.3% | HCT-116 colon 1.39% | HCC-2998 colon -98.5% | KM12 colon -50.8% | MDA-MB-468 breast -98.9%

O=C(CS(=O)(=O)c1oc(-c2ccc(Cl)cc2)nc1S(=O)(=O)c1ccc(Cl)cc1)N1CCOCC1
active: RPMI-8226 leukemia -9.59% | OVCAR-4 ovarian -8.45% | OVCAR-3 ovarian 6.83% | T-47D breast -50.2% | SW-620 colon -18.3% | HCT-116 colon 4.36% | MDA-MB-468 breast -4.97%
inactive: OVCAR-8 ovarian 28.3% | OVCAR-5 ovarian 38.3% | SK-OV-3 ovarian 92.8% | IGROV1 ovarian 73.5% | HS 578T breast 76% | NCI/ADR-RES ovarian 28.2% | BT-549 breast 52.4% | MDA-MB-435 melanoma 47% | MCF7 breast 11.3% | HCC-2998 colon 51% | KM12 colon 55.8%

Nc1nc(-c2ccccc2)cc(-c2cc3ccccc3nc2Cl)n1
inactive: RPMI-8226 leukemia 19.2% | OVCAR-8 ovarian 83.9% | OVCAR-5 ovarian 97.8% | OVCAR-4 ovarian 96% | SK-OV-3 ovarian 99.2% | IGROV1 ovarian 97.9% | OVCAR-3 ovarian 67.7% | HS 578T breast 82.8% | NCI/ADR-RES ovarian 80.7% | T-47D breast 73.7% | BT-549 breast 82.2% | MDA-MB-435 melanoma 94.9% | SW-620 colon 62.7% | MCF7 breast 18.4% | HCT-116 colon 33.7% | HCC-2998 colon 103% | KM12 colon 71.7% | MDA-MB-468 breast 77%

C[C@H]1[C@H](C)CC[C@]2(COC(=O)CCC(=O)NCC#CCN3CCNCC3)CC[C@]3(C)C(=CC[C@@H]4[C@@]5(C)CCCNC(C)(C)[C@@H]5CC[C@]43C)[C@H]12
active: RPMI-8226 leukemia -22.9% | SW-620 colon -2.55% | MCF7 breast 1.4% | HCC-2998 colon -41.7%
inactive: OVCAR-8 ovarian 69% | OVCAR-5 ovarian 53.8% | OVCAR-4 ovarian 66.1% | SK-OV-3 ovarian 51.4% | IGROV1 ovarian 44.3% | OVCAR-3 ovarian 75.6% | HS 578T breast 60.8% | NCI/ADR-RES ovarian 66.9% | T-47D breast 40% | BT-549 breast 55.4% | MDA-MB-435 melanoma 32.4% | HCT-116 colon 10.5% | KM12 colon 32.4% | MDA-MB-468 breast 17.9%

COc1ccc2c(c1)N=C(C(=O)O)/C2=C/c1sc(Nc2ccc(O)cc2)nc1O
active: MDA-MB-435 melanoma 8.85%
inactive: RPMI-8226 leukemia 65.7% | OVCAR-8 ovarian 80.8% | OVCAR-5 ovarian 109% | OVCAR-4 ovarian 74.7% | SK-OV-3 ovarian 86.1% | IGROV1 ovarian 74.6% | OVCAR-3 ovarian 72.9% | HS 578T breast 50.9% | NCI/ADR-RES ovarian 93.3% | T-47D breast 45.4% | BT-549 breast 55.4% | SW-620 colon 74.7% | MCF7 breast 27.9% | HCT-116 colon 64.7% | HCC-2998 colon 74.7% | KM12 colon 57.9% | MDA-MB-468 breast 12.3%

C=CCn1c(SCC(=O)Nc2ccc(C(=O)/C=C/c3ccccc3)cc2)nnc1-c1c[nH]c2ccccc12
inactive: OVCAR-8 ovarian 64.7% | OVCAR-5 ovarian 102% | OVCAR-4 ovarian 61.9% | SK-OV-3 ovarian 86.8% | IGROV1 ovarian 42% | OVCAR-3 ovarian 41.4% | HS 578T breast 70.5% | NCI/ADR-RES ovarian 85.4% | T-47D breast 20.8% | BT-549 breast 45.6%
active: RPMI-8226 leukemia 2.87% | MDA-MB-435 melanoma -13.5% | SW-620 colon -28.2% | MCF7 breast -67.7% | HCT-116 colon -52.4% | HCC-2998 colon -69.4% | KM12 colon 6.81% | MDA-MB-468 breast -7.8%

O=C(Nc1nc2ccccc2s1)c1ccc(Br)cc1
inactive: RPMI-8226 leukemia 64.2% | OVCAR-8 ovarian 98.5% | OVCAR-5 ovarian 92.9% | OVCAR-4 ovarian 80.6% | SK-OV-3 ovarian 104% | IGROV1 ovarian 75.1% | OVCAR-3 ovarian 111% | HS 578T breast 95.5% | NCI/ADR-RES ovarian 76.7% | T-47D breast 44.1% | BT-549 breast 90.3% | MDA-MB-435 melanoma 88.8% | SW-620 colon 95% | MCF7 breast 41.6% | HCT-116 colon 86.2% | HCC-2998 colon 78.3% | KM12 colon 72.4% | MDA-MB-468 breast 37.9%

COC(=O)CC1CC1C1Cc2c(nc(N(C)S(C)(=O)=O)nc2C(C)C)-c2ccc(F)cc21 (stereo not drawn)
inactive: RPMI-8226 leukemia 46% | OVCAR-8 ovarian 80.6% | OVCAR-5 ovarian 90% | OVCAR-4 ovarian 82.3% | SK-OV-3 ovarian 106% | IGROV1 ovarian 81.4% | OVCAR-3 ovarian 97.5% | HS 578T breast 84.6% | NCI/ADR-RES ovarian 71.8% | T-47D breast 63.8% | BT-549 breast 64.8% | MDA-MB-435 melanoma 87.2% | SW-620 colon 66% | MCF7 breast 67.1% | HCT-116 colon 44.4% | HCC-2998 colon 101% | KM12 colon 76.2% | MDA-MB-468 breast 74.9%

N#Cc1ccc(-c2nn(-c3ccc(C(=O)O)cc3)cc2CNc2cccc(Br)c2)cc1
active: BT-549 breast 1.51% | HCC-2998 colon 4.19%
inactive: RPMI-8226 leukemia 33.1% | OVCAR-8 ovarian 49% | OVCAR-5 ovarian 99.6% | OVCAR-4 ovarian 75.5% | SK-OV-3 ovarian 112% | IGROV1 ovarian 79% | OVCAR-3 ovarian 38.7% | HS 578T breast 52.6% | NCI/ADR-RES ovarian 13% | T-47D breast 35.4% | MDA-MB-435 melanoma 59% | SW-620 colon 61.2% | MCF7 breast 48.2% | HCT-116 colon 19.9% | KM12 colon 22.4% | MDA-MB-468 breast 66%

CCCCCCCCCCCCCCCCCCCC(=O)NCCc1c[nH]c2ccc(OC(=O)NOCCOCCOCCOCCOCCOCCOCCOCCOCCOCCOCCOCCOCCOCCOCCOCCOCCOCCOCCOCCOCCOCCOC)cc12
active: RPMI-8226 leukemia -29.5% | OVCAR-8 ovarian 7.17% | OVCAR-5 ovarian -5.89% | SK-OV-3 ovarian -10.1% | HS 578T breast -18.9% | T-47D breast -8.69% | BT-549 breast -12.7% | MCF7 breast -12.3% | HCT-116 colon -21.7% | HCC-2998 colon -2.45% | MDA-MB-468 breast -14.7%
inactive: OVCAR-4 ovarian 29.8% | IGROV1 ovarian 18.9% | OVCAR-3 ovarian 11.8% | NCI/ADR-RES ovarian 89.3% | MDA-MB-435 melanoma 17.2% | SW-620 colon 26.6% | KM12 colon 14.9%

CC(=O)Nc1ccc(-n2cnc3cc(-c4ccc(O)cc4)ccc32)cc1C
active: MDA-MB-435 melanoma -13.2% | MDA-MB-468 breast -7.11%
inactive: RPMI-8226 leukemia 42.7% | OVCAR-8 ovarian 58% | OVCAR-5 ovarian 72.7% | OVCAR-4 ovarian 70.2% | SK-OV-3 ovarian 78.8% | IGROV1 ovarian 80.2% | OVCAR-3 ovarian 80.3% | HS 578T breast 64.6% | NCI/ADR-RES ovarian 29.4% | T-47D breast 32.6% | BT-549 breast 50.7% | SW-620 colon 44.2% | MCF7 breast 50.9% | HCT-116 colon 70% | HCC-2998 colon 60.7% | KM12 colon 22.1%

O=C(CSc1nnc(-c2c[nH]c3ccccc23)n1-c1ccccc1)c1ccccc1
active: OVCAR-4 ovarian -2.47%
inactive: RPMI-8226 leukemia 81.3% | OVCAR-8 ovarian 14.7% | OVCAR-5 ovarian 88.6% | SK-OV-3 ovarian 85.6% | IGROV1 ovarian 55.1% | OVCAR-3 ovarian 60.8% | HS 578T breast 24.1% | NCI/ADR-RES ovarian 14.8% | T-47D breast 83.5% | BT-549 breast 62.2% | MDA-MB-435 melanoma 87.2% | SW-620 colon 76.1% | MCF7 breast 36.2% | HCT-116 colon 38% | HCC-2998 colon 83.1% | KM12 colon 69.5% | MDA-MB-468 breast 77.2%

O=C(c1ccc(Cl)cc1)C1[C@H](c2ccc(Br)cc2)[C@@H](c2ccccc2)NC12C(=O)Nc1ccccc12 (stereo partly drawn)
inactive: OVCAR-4 ovarian 12% | SK-OV-3 ovarian 12.7% | HCT-116 colon 10.7%
active: RPMI-8226 leukemia -8.78% | OVCAR-8 ovarian 7.73% | OVCAR-5 ovarian -25.8% | IGROV1 ovarian 6.67% | OVCAR-3 ovarian -30.1% | HS 578T breast -8.79% | NCI/ADR-RES ovarian -53.1% | T-47D breast 1.59% | BT-549 breast -9.62% | MDA-MB-435 melanoma -46.5% | SW-620 colon 3.46% | MCF7 breast -4.24% | HCC-2998 colon -39.3% | KM12 colon -3.73% | MDA-MB-468 breast -6.54%

CC1(C)CC[C@]2(C(=O)NCCCNCCCCNCCCN)CC[C@]3(C)C(=CC[C@@H]4[C@@]5(C)Cc6c([nH]c7ccccc67)C(C)(C)[C@@H]5CC[C@]43C)[C@H]2C1
inactive: RPMI-8226 leukemia 68.3% | OVCAR-8 ovarian 98.6% | OVCAR-5 ovarian 91.1% | OVCAR-4 ovarian 102% | SK-OV-3 ovarian 66.6% | IGROV1 ovarian 77.3% | OVCAR-3 ovarian 118% | HS 578T breast 93.6% | NCI/ADR-RES ovarian 93.2% | T-47D breast 78.7% | BT-549 breast 109% | MDA-MB-435 melanoma 106% | SW-620 colon 113% | MCF7 breast 62.9% | HCT-116 colon 65.3% | HCC-2998 colon 96.5% | KM12 colon 96.4% | MDA-MB-468 breast 75.3%
